Results published in PubChem BioAssay (NCATS).
Results filed as inconclusive are left out. Calls of active or inactive are those of the source. The call rests on the fitted dose curve; in most records, active means well fitted cell-killing curve with a large enough effect; inconclusive means small, poorly fitted or top-dose-only effect, or effect the other way; inactive means flat fitted curve, though single readings scatter.

How the values were obtained:
Test in all cases: Primary qHTS to identify gynecologic anti-cancer compounds using libraries of approved drugs and bioactive compounds (AID 1345084); further: nearly all actives have a fitted effect of over 55% in size
[1] = system: C33A; conditions: Gynecologic cancer cell panel viability, ATPlite luminescence, 48 h; series mostly up to 57.5 µM
Summary of the method: (§1)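 Cells, 1,000 per well, plated 16 h, then exposed 48 h at 37 C to compounds. Viability by ATPlite luminescence after 15 min at room temperature.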

[2] = system: CAOV3; conditions: Gynecologic cancer cell panel viability, ATPlite luminescence, 48 h; series mostly up to 57.5 µM
Summary of the method: as §1

[3] = system: CASKI; conditions: Gynecologic cancer cell panel viability, ATPlite luminescence, 48 h; series mostly up to 57.5 µM
Summary of the method: as §1

[4] = system: Es-2; conditions: Gynecologic cancer cell panel viability, ATPlite luminescence, 48 h; series mostly up to 57.5 µM
Summary of the method: as §1

[5] = system: HeLa; conditions: Gynecologic cancer cell panel viability, ATPlite luminescence, 48 h; series mostly up to 57.5 µM
Summary of the method: as §1

[6] = system: Hek293T; conditions: Gynecologic cancer cell panel viability, ATPlite luminescence, 48 h, control line for the selectivity index; series mostly up to 57.5 µM
Summary of the method: as §1

[7] = system: JEG-3; conditions: Gynecologic cancer cell panel viability, ATPlite luminescence, 48 h; series mostly up to 57.5 µM
Summary of the method: as §1

[8] = system: OV90; conditions: Gynecologic cancer cell panel viability, ATPlite luminescence, 48 h; series mostly up to 57.5 µM
Summary of the method: as §1

[9] = system: PA-1; conditions: Gynecologic cancer cell panel viability, ATPlite luminescence, 48 h; series mostly up to 57.5 µM
Summary of the method: as §1

[10] = system: SKOV3; conditions: Gynecologic cancer cell panel viability, ATPlite luminescence, 48 h; series mostly up to 57.5 µM
Summary of the method: as §1

[11] = system: Tov-21-G; conditions: Gynecologic cancer cell panel viability, ATPlite luminescence, 48 h; series mostly up to 57.5 µM
Summary of the method: as §1

[12] = system: Tov112D; conditions: Gynecologic cancer cell panel viability, ATPlite luminescence, 48 h; series mostly up to 57.5 µM
Summary of the method: as §1
On the % scale 0 is the no-effect control and ±100 the full control effect.

C[C@@H]1O[C@@H](O[C@@H]2CO[C@@H](O[C@H]3CC[C@@]4(C)C(CC[C@]5(C)C4CC=C4[C@@H]6CC(C)(C)CC[C@]6(C(=O)O[C@@H]6O[C@H](CO)[C@@H](O)[C@H](O)[C@H]6O)CC[C@]45C)[C@]3(C)CO)[C@H](O)[C@H]2O[C@@H]2O[C@H](CO)[C@@H](O)[C@H](O)[C@H]2O)[C@H](O)[C@H](O)[C@H]1O (stereo partly specified)
inactive: activity change, negative = cytotoxicity [1] 16.4% [at 11.6 µM] | activity change, negative = cytotoxicity [2] 15.5% [at 11.6 µM] | activity change, negative = cytotoxicity [3] 3.56% [at 11.6 µM] | activity change, negative = cytotoxicity [4] 19.8% [at 11.6 µM] | activity change, negative = cytotoxicity [5] -1.12% [at 11.6 µM] | activity change, negative = cytotoxicity [6] -12.7% [at 11.6 µM] | activity change, negative = cytotoxicity [7] -4.12% [at 11.6 µM] | activity change, negative = cytotoxicity [8] -13.3% [at 11.6 µM] | activity change, negative = cytotoxicity [9] -2.56% [at 11.6 µM] | activity change, negative = cytotoxicity [10] 6.8% [at 11.6 µM] | activity change, negative = cytotoxicity [11] 4.72% [at 11.6 µM] | activity change, negative = cytotoxicity [12] 0.619% [at 11.6 µM]

C=C1C(=O)O[C@@H]2C[C@H](C)[C@@]3(O)C=C(C(C)=O)[C@]4(CC3C[C@H]12)C(=O)O[C@H]1C[C@@H](C)C(CCC(C)=O)=CC[C@H]14 (stereo partly specified)
inactive: Potency [1] | Potency [2] | Potency [3] | Potency [4] | Potency [5] | Potency [6] | Potency [7] | Potency [8] | Potency [9] | Potency [10] | Potency [11] | Potency [12]

CC(=O)CC1CCC(C(C)C(=O)OCC(O)CO)O1 (stereo unspecified)
inactive: Potency [1] | Potency [2] | Potency [3] | Potency [4] | Potency [5] | Potency [6] | Potency [7] | Potency [8] | Potency [9] | Potency [10] | Potency [11] | Potency [12]

C[C@@H]1O[C@@H](O[C@@H]2[C@@H](O[C@@H]3O[C@@H](C)[C@H](O[C@@H]4OC[C@H](O)[C@H](O[C@@H]5OC[C@@H](O)[C@H](O)[C@H]5O)[C@H]4O)[C@@H](O[C@@H]4OC[C@](O)(CO)[C@H]4O)[C@H]3O)[C@H](OC(=O)[C@]34CCC(C)(C)C[C@H]3C3=CCC5[C@@]6(C)C[C@H](O)[C@H](O[C@@H]7O[C@H](CO[C@@H]8OC[C@H](O)[C@H](O)[C@H]8O)[C@@H](O)[C@H](O)[C@H]7O)C(C)(C)C6CC[C@@]5(C)[C@]3(C)C[C@H]4O)OC[C@H]2O)[C@H](O)[C@H](O)[C@H]1O (stereo partly specified)
inactive: activity change, negative = cytotoxicity [1] -0.354% [at 6.55 µM] | activity change, negative = cytotoxicity [2] 6.96% [at 6.55 µM] | activity change, negative = cytotoxicity [3] -5.17% [at 6.55 µM] | activity change, negative = cytotoxicity [4] 0.628% [at 6.55 µM] | activity change, negative = cytotoxicity [5] 4.56% [at 6.55 µM] | activity change, negative = cytotoxicity [6] -4.92% [at 6.55 µM] | activity change, negative = cytotoxicity [7] -6.81% [at 6.55 µM] | activity change, negative = cytotoxicity [8] 10.7% [at 6.55 µM] | activity change, negative = cytotoxicity [9] 18.2% [at 6.55 µM] | activity change, negative = cytotoxicity [10] 4.47% [at 6.55 µM] | activity change, negative = cytotoxicity [11] -2.27% [at 6.55 µM] | activity change, negative = cytotoxicity [12] 7.07% [at 6.55 µM]

CC1(C)CCCC2(C)C1C(O)C=C(CO)C2(O)CO (stereo unspecified)
inactive: Potency [1] | Potency [2] | Potency [3] | Potency [4] | Potency [5] | Potency [6] | Potency [7] | Potency [8] | Potency [9] | Potency [10] | Potency [11] | Potency [12]

CSc1ccc(C(=O)N[C@@H]2CCCC[C@@H]2NC(=O)CNC(=O)c2cc(C(F)(F)F)ccc2NC(=O)NC(C)C)cc1
inactive: Potency [1] | Potency [2] | Potency [3] | Potency [4] | Potency [5] | Potency [6] | Potency [7] | Potency [8] | Potency [9] | Potency [10] | Potency [11] | Potency [12]

COc1cc(C)c(C(=O)O[C@H]2[C@@H](OC(C)=O)[C@H](n3ccc(=O)[nH]c3=O)O[C@@H]2CO)c(OC)c1
inactive: Potency [1] | Potency [2] | Potency [3] | Potency [4] | Potency [5] | Potency [6] | Potency [7] | Potency [8] | Potency [9] | Potency [10] | Potency [11] | Potency [12]

CC1C=CC2CCCCC2C1CCC1CC(O)CC(=O)O1 (stereo unspecified)
inactive: Potency [1] | Potency [2] | Potency [3] | Potency [4] | Potency [5] | Potency [6] | Potency [7] | Potency [8] | Potency [9] | Potency [10] | Potency [11] | Potency [12]

C=C(C)C1CCC2(C(=O)O)CCC3(C(=O)O)C(CCC4C5(C)CCC(O)C(C)(C(=O)O)C5CCC43C)C12 (stereo unspecified)
inactive: Potency [1] | Potency [2] | Potency [3] | Potency [4] | Potency [5] | Potency [6] | Potency [7] | Potency [8] | Potency [9] | Potency [10] | Potency [11] | Potency [12]

CC1C(=O)CC2C3CCC(C(=O)O)C12CC3(C)CO (stereo unspecified)
inactive: Potency [1] | Potency [2] | Potency [3] | Potency [4] | Potency [5] | Potency [6] | Potency [7] | Potency [8] | Potency [9] | Potency [10] | Potency [11] | Potency [12]

C=C1C[C@]23C[C@H]1CC[C@H]2[C@]1(C)CCC[C@@](C)(C(=O)O)[C@H]1[C@@H]3C(=O)O
inactive: Potency [1] | Potency [2] | Potency [3] | Potency [4] | Potency [5] | Potency [6] | Potency [7] | Potency [8] | Potency [9] | Potency [10] | Potency [11] | Potency [12]

O=S(=O)(NC1CCC(c2cc(F)ccc2F)(S(=O)(=O)c2ccc(Cl)cc2)CC1)C(F)(F)F (stereo unspecified)
inactive: Potency [1] | Potency [2] | Potency [3] | Potency [4] | Potency [5] | Potency [6] | Potency [7] | Potency [8] | Potency [9] | Potency [10] | Potency [11] | Potency [12]

CC1OC(OCC2OC(OC3CCC4(C)C(CCC5(C)C4CC=C4C6CC(C)(C)CCC6(C(=O)OC6OC(CO)C(O)C(O)C6O)CCC45C)C3(C)CO)C(O)C(O)C2O)C(O)C(O)C1O (stereo unspecified)
inactive: activity change, negative = cytotoxicity [1] 10.1% [at 11.6 µM] | activity change, negative = cytotoxicity [2] 17.5% [at 11.6 µM] | activity change, negative = cytotoxicity [3] 14.8% [at 11.6 µM] | activity change, negative = cytotoxicity [4] 0.0336% [at 11.6 µM] | activity change, negative = cytotoxicity [5] -1.23% [at 11.6 µM] | activity change, negative = cytotoxicity [6] -5.88% [at 11.6 µM] | activity change, negative = cytotoxicity [7] -1.04% [at 11.6 µM] | activity change, negative = cytotoxicity [8] -5.44% [at 11.6 µM] | activity change, negative = cytotoxicity [9] -0.107% [at 11.6 µM] | activity change, negative = cytotoxicity [10] 24.6% [at 11.6 µM] | activity change, negative = cytotoxicity [11] 2.94% [at 11.6 µM] | activity change, negative = cytotoxicity [12] -1.29% [at 11.6 µM]
